Assay outcomes from PubChem BioAssay.
Pol iota inh = DNA polymerase iota (human) inhibition; Q9UNA4; Pol iota fluorescent replication assay, 10 min; Potency, µM (doses to about 115 µM), actives largely listed as inhibitors; hit rate 1% among 390,000; AID 588590
Target sequence (Q9UNA4 whole entry, looked up): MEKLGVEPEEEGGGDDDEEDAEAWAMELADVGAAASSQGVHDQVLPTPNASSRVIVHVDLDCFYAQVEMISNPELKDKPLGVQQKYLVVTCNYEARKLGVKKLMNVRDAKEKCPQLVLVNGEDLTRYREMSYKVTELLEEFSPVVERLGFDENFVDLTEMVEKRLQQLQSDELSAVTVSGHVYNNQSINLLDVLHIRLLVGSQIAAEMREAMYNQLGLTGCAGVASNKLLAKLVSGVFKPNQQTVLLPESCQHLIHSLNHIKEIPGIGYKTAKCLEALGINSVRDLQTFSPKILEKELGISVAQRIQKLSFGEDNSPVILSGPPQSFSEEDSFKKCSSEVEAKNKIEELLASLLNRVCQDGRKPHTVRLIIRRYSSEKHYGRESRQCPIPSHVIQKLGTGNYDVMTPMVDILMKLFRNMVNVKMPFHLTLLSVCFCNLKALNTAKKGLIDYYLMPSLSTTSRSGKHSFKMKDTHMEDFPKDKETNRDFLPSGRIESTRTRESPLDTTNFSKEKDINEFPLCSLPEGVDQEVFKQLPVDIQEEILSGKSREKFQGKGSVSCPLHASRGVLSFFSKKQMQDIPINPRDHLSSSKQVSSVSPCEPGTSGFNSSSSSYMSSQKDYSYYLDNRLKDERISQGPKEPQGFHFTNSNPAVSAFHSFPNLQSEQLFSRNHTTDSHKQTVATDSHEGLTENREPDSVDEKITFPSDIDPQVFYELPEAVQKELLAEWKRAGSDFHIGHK
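Fluorescent replication assay read twice, at 0 min and 10 min after adding 50 nM (final) substrate. Enzyme (10 nM) and compounds were first incubated 15 min at room temperature; enzyme-free buffer wells were negative controls.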
Pol eta inh-1 = blocks human DNA polymerase eta activity | Potency, µM (top dose mostly 114 µM), most hits filed as inhibitors | AID 588591 | Q9Y253 | recombinant Pol eta, fluorescent DNA replication assay | hit rate 1.2% among 390,000
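Pol eta (10 nM) was preincubated with compounds for 15 min at room temperature, after which fluorescent replication substrate (50 nM final) was added to start the reaction. Fluorescence was read kinetically at 0 and 10 min.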
POLB inh = blocks human DNA polymerase beta activity; Potency, µM (titrated, usually from 114 µM), hits mostly inhibitors; Pol beta primer extension/strand displacement, fluorescence kinetic; P06746; hit rate 1.3% among 340,000
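Preincubation: enzyme (10 nM) with compound, 15 min, RT. Reaction: substrate added to 50 nM final. Reads: 0 and 10 min. Analysis: normalized, Hill fit.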
Pol kappa inh-1 = inhibitors of human DNA polymerase kappa | Q9UBT6 | purified Pol kappa, fluorescent DNA synthesis assay, 10 min | Potency, µM (doses to about 107 µM), hits mostly inhibitors | hit rate 0.53% among 400,000 | AID 588579
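Kinetic fluorescence readout at 0 and 10 min followed reaction start with substrate at 50 nM final. Beforehand, enzyme (10 nM Pol kappa) stood 15 min with compound at room temperature; buffer-only wells were negative controls.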
PI5P4Ka inh = PI5P4K alpha (human) kinase inhibition; P48426; max response, %; hit rate 1.2% among 330,000; PI5P4Kalpha enzyme, ADP-Glo luminescence, 60 min; stronger effect = lower value; active = max response of -50% or lower; inconclusive = between -30% and -50%; inactive = -30% or higher; note: value at the top dose of about 77 µM
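Reactions run in 0.038 M HEPES pH 7.4, 0.28 mM EGTA, 0.1% CHAPS and 5% DMSO, with PI5P4Kalpha, substrate, compound and 5 microM ATP final, one hour at room temperature. Readout is ADP-Glo luminescence.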
FEN1 inhibitor = blocks human flap endonuclease 1; hit rate 0.35% among 390,000; AID 588795; Recombinant FEN1 flap cleavage, fluorescence, 15 min; P39748; Potency, µM (doses to about 114 µM), usual class: inhibitors; note: nearly all actives have a fitted effect of over 65% in size
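FEN1 at 10 nM preincubated with compounds 15 min at room temperature, then flap DNA substrate added at 50 nM final. Signal read at 0 and 15 min; concentration-response fitted with four-parameter Hill equation.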
GALK inh confirm = galactokinase (human) inhibition, confirmation; purified GALK, Kinase-Glo ATP depletion luminescence; hit rate 70% among 150; Potency, µM (highest dose often 115 µM), usual class: inhibitors; shares compounds with Pol eta inh-1
Redox cycling = generates H2O2 by redox cycling, flagging GALK artifacts; hit rate 40% among 150; shares compounds with Pol eta inh-1; Phenol red-HRP H2O2 redox cycling, absorbance 600 nm; Potency, µM (doses to about 115 µM), actives largely listed as inhibitors
HEK293 viability = counter-screen for GALK inhibitors: HEK293 cell cytotoxicity. hit rate 10% among 170. Potency, µM (titrated, usually from 46.1 µM), actives largely listed as inhibitors. AID 2547. HEK-293 viability, ATP luminescence (CellTiter-Glo), 24/48 h. shares compounds with Pol eta inh-1
Pol kappa inh-2 = Pol kappa (human) inhibition, cherry-pick confirmation; Potency, µM, usual class: inhibitors; purified Pol-kappa, fluorescent strand-displacement substrate; hit rate 76% among 920; shares compounds with Pol eta inh-1
Pol eta inh-2 = confirmation of human DNA polymerase eta inhibitors. hit rate 64% among 2,600. Potency, µM, actives largely listed as inhibitors. shares compounds with Pol eta inh-1. Pol eta primer extension, TAMRA/BHQ fluorescence, 10 min
Of the large screens only hits and unclear results are named; the others gave an inactive call (follow-up assays come after a bar, where shown). Hits are enriched below; roughly 2.8% of the tested compounds scored in any of these assays. Unless noted, calls come from the whole dose curve; as a rule, active = well fitted curve in the direction sought with a large enough effect; inconclusive = small, poorly fitted or top-dose-only effect, or another doubt; inactive = no such curve, though single readings can be large; an effect the other way counts as inactive or inconclusive.

CN(C1CCCCC1)S(=O)(=O)c1cc2c3c(c1)CCN3C(=O)CC2	none (no result: POLB inh)
O=C(/C=C/c1ccco1)Nc1cccnc1	none
CCCn1nc(C(=O)N(C)CC(=O)Nc2ccc(OCC)c(OCC)c2)c2ccccc2c1=O	none (no result: POLB inh)
Cc1cc(C(=O)NCc2cc(C(=O)O)co2)co1	Pol iota inh inconclusive, Pol eta inh-1 20µM, Pol kappa inh-1 79.4µM | Pol kappa inh-2 16.8 | Pol eta inh-2 30.1
CC1=NN(c2ccc(C(=O)O)cc2)C(=O)/C1=C\c1ccc(OC(=O)c2cccs2)cc1	Pol iota inh inconclusive, Pol eta inh-1 22.4µM, POLB inh inconclusive, FEN1 inhibitor 50.1µM | Pol eta inh-2 inconclusive
Cc1cc(SCC(=O)N/N=C/c2ccc(O)c(O)c2)nc2ccccc12	Pol iota inh 50.1µM, Pol eta inh-1 20µM, POLB inh 8.91µM, Pol kappa inh-1 inconclusive, PI5P4Ka inh inconclusive, FEN1 inhibitor inconclusive | Pol eta inh-2 37.9
CC[C@H](C)/C=C(C)/C=C/C1=CC2=CC(=O)[C@]3(C)OC(=O)[C@@H](C(C)=O)[C@@H]3C2=CO1	Pol iota inh 22.4µM, Pol eta inh-1 25.1µM, POLB inh 35.5µM, Pol kappa inh-1 79.4µM, PI5P4Ka inh -60.3 | Pol eta inh-2 inconclusive
CCOc1ccc(-c2cc(C)n3nc(C(N)=O)cc3n2)cc1	Pol iota inh 28.2µM, Pol eta inh-1 22.4µM, POLB inh inconclusive, PI5P4Ka inh inconclusive | Pol eta inh-2 inconclusive
Cc1ccc(C(=O)COC(=O)c2cc(=O)[nH]c3ccccc23)cc1C	Pol eta inh-1 50µM | Pol eta inh-2 67
C[C@H](NC(=O)C1CCC(CNC(=O)[C@@H]2CCCN2C(=O)OC(C)(C)C)CC1)C(=O)O (stereo partly specified)	none | GALK inh confirm inactive | Redox cycling inactive | HEK293 viability inactive
Cc1nnc(-c2cccc(Br)c2)c2cn(-c3ccc(Br)cc3)nc12	Pol eta inh-1 inconclusive, Pol kappa inh-1 inconclusive, FEN1 inhibitor inconclusive
CNc1cnn(-c2ccccc2)c(=O)c1Cl	none
Cc1cc2c(=O)n(Cc3ccco3)c(SCC(=O)NCc3ccco3)nc2s1	Pol iota inh 35.5µM, Pol eta inh-1 inconclusive, POLB inh inconclusive, Pol kappa inh-1 inconclusive (no result: PI5P4Ka inh) | Pol eta inh-2 inconclusive
NC(=O)CSc1ccc2nnc(-c3ccncc3)n2n1	none (no result: Pol eta inh-1, POLB inh, PI5P4Ka inh)
CC(=O)Nc1ccc(Nc2nc(-c3cc4ccccc4oc3=O)cs2)cc1	PI5P4Ka inh inconclusive
CC(=O)NCC(=O)NC1CC(C)(C)Cc2c1cnn2-c1ccccc1 (stereo unspecified)	none
Cc1cc(C(=O)Nc2ccc(F)cc2C)n(-c2ccccc2)n1	POLB inh inconclusive
CCc1ccc(Nc2nc3ccccc3nc2NS(=O)(=O)c2ccccc2)cc1	none (no result: PI5P4Ka inh)
O=C(O)c1cnn(-c2ccccc2)c1-c1ccncc1	Pol iota inh inconclusive, Pol eta inh-1 22.4µM, POLB inh inconclusive, Pol kappa inh-1 inconclusive | Pol kappa inh-2 18.9 | Pol eta inh-2 60.1
COC(=O)/C(C#N)=C/c1ccc(-c2ccc(S(N)(=O)=O)cc2)o1	PI5P4Ka inh inconclusive
